What all share (test): NCI-60 one-dose screen, 48 h (100 = growth as untreated, 0 = no growth, -100 = all killed)
Common to all, as to details: 10 µM unless noted

The test system of experiment [1] is DU-145 prostate.
Experiment [2] has as its system K-562 leukemia.
The subject of experiment [3] is MALME-3M melanoma.
Experiment [4] deals with MDA-MB-231 breast.
The subject of experiment [5] is RXF 393 renal.
Experiment [6] deals with SF-268 CNS.
The subject of experiment [7] is SF-295 CNS.
Experiment [8] deals with SF-539 CNS.
The subject of experiment [9] is UACC-257 melanoma.
Experiment [10] relates to M14 melanoma.
The subject of experiment [11] is HCT-15 colon.
Experiment [12] has as its system HT29 colon.
Experiment [13] deals with SNB-75 CNS.
The test system of experiment [14] is SNB-19 CNS.
Experiment [15] concerns PC-3 prostate.
The test system of experiment [16] is SK-MEL-5 melanoma.
Experiment [17] concerns UACC-62 melanoma.
Experiment [18] relates to LOX IMVI melanoma.
Experiment [19] deals with SK-MEL-28 melanoma.
Experiment [20] has as its system U251 CNS.

Each structure is given as a SMILES string. The panel holds about 83,000 compounds, 20% with a hit somewhere; the sample as a whole holds those more often.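 Growth was measured after 48 h exposure to one concentration of compound in 96-well plates. Values under 10 count as active.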 A number with no mark means an inactive call. Activity calls are given as the source filed them.

For `C/C=C(/C)n1cnc2c(Nc3ccccn3)nc(Cl)nc21`, the growth in experiment [1] is 109%; in experiment [2], 95.6%; in experiment [3] it was 106%; in experiment [4], 107%; in experiment [5], 105%; in [6], 99.2%. For the same molecule, the growth in experiment [7] is 104%; in [8], 102%; in experiment [9], 97.6%; in [10], 101%; in [11], 103%; in [12], 98.1%. Also, the growth is 87.9% in experiment [13]; 107% in experiment [14]; 95.3% in experiment [15]; 101% in [16]; 95.8% in experiment [17]; 95.3% in [18]. The growth in [19] was 105%.

Take `O=C(Nc1cnc(Nc2ccc(N3CCOCC3)nc2)nc1Oc1ccc(C(F)(F)F)cc1)c1ccncc1`: the growth in experiment [1] was 66%; in [2] it was 78.7%; in experiment [3], 96.9%; in experiment [4], 94.5%; in [5] it was 93.1%; in experiment [6], 86.3%. The growth in experiment [7] is 104%; in experiment [8] it was -53.1% (active); in [9], 92.8%; in [10], 99%; in [11], 96.9%; in experiment [12] it was 101%. The growth was 89.8% in [13]; 92.1% in experiment [20]; 97.4% in [15]; 95.3% in experiment [16]; 94.1% in experiment [17]; 86% in [18]. Also, in experiment [19], the growth is 95.8%.

`COc1ccc(C(=O)c2cc3c(N)c(C(=O)Nc4ccccc4)sc3nc2C)cc1`: the growth in experiment [1] is 17.7%; in [2], 8.08% (active); in experiment [3] it was 62.7%; in experiment [4] it was 23.3%; in experiment [5] it was -2.82% (active); in experiment [6], 51.4%. Moreover, the growth in [7] was 26.9%; in [8], -5.08% (active); in experiment [9] it was 70.7%; in [10] it was 13.1%; in experiment [11], 18.7%; in experiment [12], 14.9%. In addition, the growth is 28.2% in experiment [13]; 17.8% in experiment [20]; 24.3% in experiment [15]; 17.2% in experiment [16]; 30.5% in experiment [17]; 53.6% in experiment [18]. For the same molecule, the growth in experiment [19] was 59.8%.

For `N#CC1=C(N)Oc2ccc3ccccc3c2C1c1ccc([N+](=O)[O-])cc1` (stereo unspecified), the growth in experiment [1] is 104%; in experiment [2] it was 77.7%; in experiment [3] it was 51.4%; in experiment [4], 57.8%; in experiment [5], 94.7%; in experiment [6], 80.5%. The growth was 84.6% in [7]; 85.7% in experiment [8]; 89.3% in experiment [9]; 89.7% in [10]; 87.6% in experiment [11]; 105% in experiment [12]. The growth is 61.7% in experiment [13]; 94.2% in experiment [20]; 69.8% in [15]; 86.2% in experiment [16]; 77.3% in experiment [17]; 74.6% in experiment [18]. Besides, the growth in experiment [19] was 99.1%.

On to `C=CCN1C(=O)c2cccc3c(N4CCOCC4)ccc(c23)C1=O`, for which the growth in experiment [1] is 10.3%; in [2], 9.78% (active); in experiment [3], -3.28% (active); in experiment [4], 23.9%; in experiment [5] it was -29.9% (active); in experiment [6] it was -23.9% (active). In addition, the growth in experiment [7] is 2.87% (active); in [8], 0.495% (active); in experiment [9], -3.63% (active); in experiment [10], 0.387% (active); in experiment [11], -9.11% (active); in experiment [12], 6.76% (active). Besides, the growth in experiment [13] is 12.8%; in [20], 5.37% (active); in [15], -21.3% (active); in experiment [16], -62.7% (active); in experiment [17], -24.7% (active); in experiment [18] it was 1.13% (active). For the same molecule, the growth in [19] is 5.67% (active).

For `O=C(CCCCCNC(=O)c1cc(=O)c(O)co1)Nc1ccccc1`, the growth in experiment [1] was 103%; in [2], 95.2%; in experiment [3] it was 102%; in experiment [4], 101%; in experiment [5], 109%; in experiment [6] it was 91.8%. For the same molecule, the growth in [7] was 97.4%; in experiment [8] it was 101%; in experiment [9] it was 93.8%; in [10], 96.3%; in experiment [11] it was 91.5%; in experiment [12], 106%. In addition, the growth in experiment [13] is 82.7%; in [20], 89.9%; in experiment [15] it was 99.7%; in [16], 101%; in [17], 97.9%; in experiment [18], 92.7%. Further, the growth in [19] was 104%.

As to `CSc1nc(C)c([N+](=O)[O-])c(N)n1`, the growth was 109% in [1]; 91% in experiment [2]; 104% in [3]; 96.5% in experiment [4]; 114% in [5]; 105% in experiment [6]. Moreover, the growth was 109% in experiment [7]; 104% in [8]; 84.7% in [9]; 91.8% in experiment [10]; 107% in experiment [11]; 85.4% in experiment [12]. Besides, the growth is 98.7% in [13]; 87.9% in experiment [20]; 85.3% in experiment [15]; 102% in [16]; 98% in [17]; 96.7% in [18].

For `c1ccc2c(c1)CCCc1nnc3nc4ccccc4n3c1-2`, the growth in experiment [1] is 39.9%; in experiment [2], 31.4%; in [3], 53.5%; in experiment [4], 38.5%; in experiment [5], 46.7%; in experiment [6], 44.5%. Moreover, the growth in [7] is 30.7%; in experiment [8], 69.5%; in [9] it was 37.6%; in experiment [10] it was 28.3%; in [11] it was 40.2%; in experiment [12], 31.4%. Moreover, the growth in [13] is 45.4%; in experiment [14] it was 56.5%; in [15], 37.1%; in experiment [16], 56.5%; in experiment [17] it was 57.7%; in experiment [18], 33.7%. Also, in experiment [19], the growth is 83.7%.

These data come from PubChem BioAssay (NCI).
